From PubChem BioAssay
SARS 3CLpro inh: SARS-CoV 3CLpro protease inhibitors, primary screen, biochemical, quenched FRET; Replicase polyprotein 1ab (Severe acute respiratory syndrome coronavirus), P0C6X7; recombinant SARS-CoV 3CLpro, quenched FRET peptide cleavage; inhibition, % at 6 µM; 290,000 tested, 0.14% active; AID 1706, 2009; in the data active means inhibition above about 12%
BJeLR lethal: MLPCN primary cell-based screen for lethality selective to Ras in HRASV12 cells; BJeLR (HRASV12) viability, CellTiter-Glo ATP luminescence, 48 h; inhibition, % (no concentration beside the values); 300,000 tested, 0.17% active; AID 1554, 2009; in the data active means inhibition above about 50%
Sa ugtP lethal: growth inhibition of ugtP-null S. aureus, primary screen, RN4220 ugtP deletion, OD600. growth inhibition, % (no concentration beside the values). 16 h. 330,000 tested, 0.54% active; in the data active means growth inhibition above about 68%;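 further: plate controls were untreated wells for no effect and antibiotic for full effect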
VHR inh abs: VHR1 phosphatase inhibitors, primary screen, biochemical, absorbance, uHTS. inhibition, % at 13.3 µM. 290,000 tested, 0.52% active. recombinant VHR phosphatase, pNPP absorbance. Dual specificity protein phosphatase 3 (Homo sapiens), P51452; in the data active means inhibition above about 50%
Target sequence (P51452 whole entry, looked up): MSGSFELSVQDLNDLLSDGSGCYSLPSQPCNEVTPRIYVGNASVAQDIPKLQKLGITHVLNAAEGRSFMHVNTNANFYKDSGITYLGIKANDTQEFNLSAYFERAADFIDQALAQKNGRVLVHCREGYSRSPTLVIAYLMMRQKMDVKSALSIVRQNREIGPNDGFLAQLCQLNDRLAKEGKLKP
PrPC surface inh: inhibitors of human cell surface prion protein PrPC, primary screen, cell-based, TR-FRET; inhibition, % at 13.8 µM; TR-FRET read-out; 370,000 tested, 0.43% active; in the data active means inhibition above about 24%; further: 0% = median of the test wells and 100% = reference compound wells
RN4220 kill: growth inhibition of S. aureus RN4220, primary screen, OD600; inhibition, % (no concentration beside the values); 16 h; 330,000 tested, 0.33% active; AID 1259311, 2017; in the data active means inhibition above about 85%;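 further: plate controls were untreated cells for no effect and reference antibiotic for full effect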
Starred values were filed as active, the others as inactive; · = no result shown; + = active, no number. Only some compounds are listed: those with a hit (about 1.4% of all), similar ones and a draw of the others.

SMILES	SARS 3CLpro inh	BJeLR lethal	Sa ugtP lethal	VHR inh abs	PrPC surface inh	RN4220 kill
Cn1nc(C(F)(F)F)c(/C=N/OC(=O)c2ccccc2)c1Cl	4	1	·	31	-6	·
O=C(CN1C(=O)CSc2ccc(S(=O)(=O)N3CCCCC3)cc21)NCc1ccccc1	-1	10	10	-3	8	7
CC(=O)/C(N=Nc1cc2c(c([N+](=O)[O-])c1C)C(C)(C)CC2(C)C)=C(\C)O	1	2	89*	13	-1	-3
FC(F)(F)c1cccc(Cn2c3[n+](c4ccc(C(F)(F)F)cc42)CCCCC3)c1	4	3	2	18	5	6
CCOC(=O)[C@]12Cc3cc(C)ccc3[C@H]1N(C1CCCCC1)C(=O)c1ccccc12	·	·	·	·	38*	·
COc1ccc2nc(SCC(=O)NC3CCCCC3)[nH]c2c1	-4	-1	4	58*	2	1
COc1ccc(/C(O)=C2/C(=O)C(=O)N(c3ccccn3)C2c2ccc(F)cc2)cc1 (centres undefined)	0	8	1	-2	6	-1
CC(C)(C)N1C(=O)C2C(c3ccc(Br)cc3)N3C(=O)N(c4cccc(Br)c4)C(=O)[C@@]3(Cc3ccccc3)C2C1=O (some centres undefined)	·	·	9	·	·	10
COc1ccc(C(=O)N2CC3(CC(c4ccc(Cl)cc4)=NO3)CC2C(=O)NCC(N)=O)cc1 (centres undefined)	·	·	-1	·	·	4
COc1cccc(C2=CC(=O)CC(c3ccc(Cl)cc3)C2)c1OC (centres undefined)	·	·	14	·	·	6
O=c1[nH]nc(-c2ccccc2)c2ccccc12	-1	4	2	-34	0	7
O=[N+]([O-])c1ccc(S(=O)(=O)c2ccccc2)nc1	-2	5	·	10	24	·
COCc1ccc(C(=O)N2CCC(CCC(=O)Nc3cccc(C)c3)CC2)s1	4	5	13	5	10	1
O=[N+]([O-])c1ccn(-c2nc(-c3cccs3)cc(C(F)(F)F)n2)n1	4	8	-1	54*	-9	1
CCOc1ccc(C(=O)Nc2cccc3nsnc23)cc1[N+](=O)[O-]	4	2	-4	56*	-1	7
O=C(NN=Cc1ccc([N+](=O)[O-])o1)c1ccc2c(c1)OCO2	·	·	98*	·	·	88*
Oc1c(Cl)cccc1Cc1cc(Cl)cc(Cl)c1O	·	·	100*	·	-5	100*
O=C(O)C[C@H](O)C[C@H](O)/C=C/c1c(C2CC2)nc2ccccc2c1-c1ccc(F)cc1	·	53*	·	·	·	·
C=C1C(=O)O[C@@H]2C[C@@H](C)[C@@H]3C4OC4C(=O)[C@@]3(C)[C@@H](O)[C@H]12 (some centres undefined)	·	37	·	-4	36*	·
CC(C)CNS(=O)(=O)c1ccc(CCC(=O)NC2CCCC2)cc1	2	0	1	52*	-1	6
COc1cc(/C=C2\SC(=S)N(NS(=O)(=O)c3ccc(C)cc3)C2=O)ccc1O	2	8	71	4	-21	86*
Nc1nn2c(-c3ccccc3)cc(=O)[nH]c2c1N=Nc1ccc(Br)cc1	-2	·	100*	111	2	100*
Clc1ccc(-c2cc3ccccc3nc2N2CCOCC2)cc1	3	12	93*	8	3	2
COc1ccccc1-c1cc(C(F)(F)F)nc(N2CCCCC2)n1	-4	-13	20	27	-6	2
Cc1c(-n2cc(C(=O)O)c(=O)c3cc(F)c(N4CCCC(O)C4)c(F)c32)c(=O)n(-c2ccccc2)n1C (centres undefined)	-1	-2	7	23	9	2
SMILES	SARS 3CLpro inh	BJeLR lethal	Sa ugtP lethal	VHR inh abs	PrPC surface inh	RN4220 kill
CN(C)C1=NCC(Cc2ccccc2)N1CCc1cccc(F)c1 (centres undefined)	·	·	-4	·	·	5
CC(C)=CCC[C@](C)(O)C1CC[C@]2(C)C1C(O)CC1[C@@]3(C)CCC(OC4OC(CO)C(O)C(O)C4OC4OC(CO)C(O)C(O)C4O)C(C)(C)C3CC[C@]12C (some centres undefined)	·	·	-22	·	·	2
C#CCOCCOCCOCCNc1nc(N2CCN(C(=O)C(C)n3cc(CCCN=C(N)N)nn3)CC2)nc(N2CCN(C(=O)C(C(C)CC)n3cc(CCCCN)nn3)CC2)n1 (centres undefined)	·	·	3	·	·	6
Cc1nc(SCc2ccccc2F)c2cnn(-c3ccccc3)c2n1	5	4	+	30	·	97
Cc1ccc(-c2nn(Cc3ccccc3)cc2C=CC(=O)O)cc1C	·	·	12	·	·	2
O=C(c1ccc2c3n(nc2c1)-c1ccccc1CO3)N1CCCCC1	·	60*	0	-4	-14	0
O=C(O)CCCCCN1C(=O)C2CCCCC2C1=O (centres undefined)	5	5	-7	26	4	0
O=C(NN=C1C(=O)c2cccc3cccc1c23)c1ccc(Cl)cc1	·	·	92*	·	·	97*
CN(C)CCN=Cc1c(O)n(CCC2=CCCCC2)c(=O)[nH]c1=O	-4	5	-1	-5	5	3
C=CCOC(=O)C1=CC(c2coc3ccccc3c2=O)CC(OCc2ccc(CO)cc2)O1 (centres undefined)	·	·	4	·	·	3
Cc1nc(N)nc(N)c1CCCc1ccc(Cl)c(Cl)c1	·	57*	2	·	-3	19
COc1cccc(OC)c1C(=O)N1CCN(S(=O)(=O)c2ccccc2)CC1	3	-1	5	-12	-5	3
Cc1cc(C(=O)NN=Cc2ccc(-c3cccc(Cl)c3Cl)o2)n[nH]1	·	·	-12	·	·	2
CC(OC(=O)c1[nH]cnc1C(=O)N1CCN(C(=O)OC(C)(C)C)CC1)c1ccccc1 (centres undefined)	·	·	1	·	·	9
Cc1ccc(O)c(CNc2nc3ccccc3n2C(C)C)c1	2	12	8	6	4	-1
Cc1sc2cc3c(c(C(=O)c4ccccc4)[n+]2c1C)-c1cccc2cccc-3c12	-14	68*	100*	12	-31	100*
CCc1nnc(NS(=O)(=O)c2ccc(NC(=S)NC(=O)c3ccc(Br)cc3)cc2)s1	8	11	86*	2	-3	29
OCC1=CC(O)C2C=COC(OC3OC(CO)C(O)C(O)C3O)C12 (centres undefined)	·	·	1	·	·	5
CC(C)C[C@@H]1CN=C(N)N1C[C@@H]1CCCN1C[C@@H](C(C)C)N1C[C@@H](Cc2ccccc2)N(CCCC2CCCC2)C1=N	·	·	101*	·	-5	101*
O=C(c1cc(COc2ccc3ncccc3c2)on1)N1CCCC(O)C1 (centres undefined)	6	0	-65	39	16	15
